From ChEMBL document CHEMBL1961873, “Compounds: GSK PKIS; Assays: Nanosyn kinase panel” (2012)

Legend:
[1] = target: T1, Inhibitor of nuclear factor kappa-B kinase subunit epsilon (Homo sapiens) (UniProt Q14164); details: at 1 µM;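 also: reported values are averaged percent inhibition figures against human IKKε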
T1 sequence (whole entry): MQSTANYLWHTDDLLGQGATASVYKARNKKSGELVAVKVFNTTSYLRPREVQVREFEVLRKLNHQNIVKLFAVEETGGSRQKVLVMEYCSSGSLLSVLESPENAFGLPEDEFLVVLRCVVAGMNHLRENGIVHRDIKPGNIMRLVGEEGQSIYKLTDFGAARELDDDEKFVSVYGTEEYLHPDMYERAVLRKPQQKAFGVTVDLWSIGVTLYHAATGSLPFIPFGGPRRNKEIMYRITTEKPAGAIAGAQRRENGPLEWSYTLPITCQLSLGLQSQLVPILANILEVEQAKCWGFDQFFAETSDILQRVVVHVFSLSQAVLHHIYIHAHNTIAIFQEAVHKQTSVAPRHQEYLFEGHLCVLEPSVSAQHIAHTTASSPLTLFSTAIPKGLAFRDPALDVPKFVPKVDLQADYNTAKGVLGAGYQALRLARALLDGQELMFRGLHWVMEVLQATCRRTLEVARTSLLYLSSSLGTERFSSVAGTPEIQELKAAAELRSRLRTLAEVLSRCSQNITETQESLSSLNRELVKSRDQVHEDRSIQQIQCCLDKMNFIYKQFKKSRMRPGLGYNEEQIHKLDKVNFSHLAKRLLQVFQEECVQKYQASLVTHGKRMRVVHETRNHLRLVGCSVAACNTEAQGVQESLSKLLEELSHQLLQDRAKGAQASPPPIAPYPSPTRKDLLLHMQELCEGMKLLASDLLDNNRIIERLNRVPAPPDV

[2] = target: T2, Serine/threonine-protein kinase Nek1 (Homo sapiens) (UniProt Q96PY6); details: at 0.1 µM
T2 sequence (whole entry): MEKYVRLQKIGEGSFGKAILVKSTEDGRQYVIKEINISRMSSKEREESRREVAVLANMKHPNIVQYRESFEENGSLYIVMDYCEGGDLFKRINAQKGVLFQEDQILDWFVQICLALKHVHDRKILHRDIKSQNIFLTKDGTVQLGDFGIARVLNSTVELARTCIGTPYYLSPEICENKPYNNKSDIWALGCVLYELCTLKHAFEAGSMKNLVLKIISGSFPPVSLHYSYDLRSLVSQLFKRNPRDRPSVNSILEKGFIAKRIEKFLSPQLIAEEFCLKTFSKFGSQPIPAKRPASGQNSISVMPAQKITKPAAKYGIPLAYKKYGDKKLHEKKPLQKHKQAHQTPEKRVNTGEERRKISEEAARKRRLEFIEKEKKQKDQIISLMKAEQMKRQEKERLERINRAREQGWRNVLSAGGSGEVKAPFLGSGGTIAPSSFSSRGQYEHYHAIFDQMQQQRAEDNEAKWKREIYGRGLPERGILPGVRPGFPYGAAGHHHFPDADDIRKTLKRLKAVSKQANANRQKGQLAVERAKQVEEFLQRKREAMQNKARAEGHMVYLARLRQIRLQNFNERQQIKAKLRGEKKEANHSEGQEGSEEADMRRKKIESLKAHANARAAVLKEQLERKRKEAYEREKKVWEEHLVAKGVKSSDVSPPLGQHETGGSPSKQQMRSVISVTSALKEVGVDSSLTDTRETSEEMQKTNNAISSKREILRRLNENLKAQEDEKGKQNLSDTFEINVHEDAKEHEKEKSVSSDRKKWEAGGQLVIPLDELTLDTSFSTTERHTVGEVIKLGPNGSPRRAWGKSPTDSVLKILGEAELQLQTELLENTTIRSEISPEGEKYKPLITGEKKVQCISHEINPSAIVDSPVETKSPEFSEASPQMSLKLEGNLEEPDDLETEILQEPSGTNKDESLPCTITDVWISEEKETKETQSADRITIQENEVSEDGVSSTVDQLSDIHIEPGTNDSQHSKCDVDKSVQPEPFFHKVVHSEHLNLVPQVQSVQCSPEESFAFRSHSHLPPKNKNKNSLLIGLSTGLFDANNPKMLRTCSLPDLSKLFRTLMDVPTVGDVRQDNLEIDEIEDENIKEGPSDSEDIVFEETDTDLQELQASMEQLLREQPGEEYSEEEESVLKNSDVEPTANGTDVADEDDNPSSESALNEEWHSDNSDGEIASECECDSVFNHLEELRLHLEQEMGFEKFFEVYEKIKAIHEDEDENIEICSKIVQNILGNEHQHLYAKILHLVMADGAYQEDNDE

[3] = target: T2, Serine/threonine-protein kinase Nek1 (Homo sapiens); details: at 1 µM
[4] = target: T3, Serine/threonine-protein kinase Nek2 (Homo sapiens) (UniProt P51955); details: at 0.1 µM
T3 sequence (whole entry): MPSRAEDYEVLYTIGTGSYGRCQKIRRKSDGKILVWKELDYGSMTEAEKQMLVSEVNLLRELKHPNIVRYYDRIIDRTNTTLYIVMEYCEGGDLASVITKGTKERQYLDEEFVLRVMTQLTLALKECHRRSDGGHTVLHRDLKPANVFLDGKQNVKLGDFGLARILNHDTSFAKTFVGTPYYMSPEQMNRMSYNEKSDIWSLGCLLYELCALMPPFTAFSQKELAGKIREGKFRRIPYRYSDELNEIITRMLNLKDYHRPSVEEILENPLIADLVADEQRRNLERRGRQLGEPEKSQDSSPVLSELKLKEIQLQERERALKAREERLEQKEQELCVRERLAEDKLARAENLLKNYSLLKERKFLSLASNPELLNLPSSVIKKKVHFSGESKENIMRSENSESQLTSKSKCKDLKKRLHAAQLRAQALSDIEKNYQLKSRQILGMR

[5] = target: T3, Serine/threonine-protein kinase Nek2 (Homo sapiens); details: at 1 µM
[6] = target: Serine/threonine-protein kinase Nek6 (Homo sapiens) (UniProt Q9HC98); details: at 0.1 µM
[7] = target: Serine/threonine-protein kinase Nek6 (Homo sapiens) (UniProt Q9HC98); details: at 1 µM
[8] = target: Serine/threonine-protein kinase Nek7 (Homo sapiens) (UniProt Q8TDX7); details: at 0.1 µM
[9] = target: Serine/threonine-protein kinase Nek7 (Homo sapiens) (UniProt Q8TDX7); details: at 1 µM
[10] = target: T4, Serine/threonine-protein kinase Nek9 (Homo sapiens) (UniProt Q8TD19); details: at 0.1 µM
T4 sequence (whole entry): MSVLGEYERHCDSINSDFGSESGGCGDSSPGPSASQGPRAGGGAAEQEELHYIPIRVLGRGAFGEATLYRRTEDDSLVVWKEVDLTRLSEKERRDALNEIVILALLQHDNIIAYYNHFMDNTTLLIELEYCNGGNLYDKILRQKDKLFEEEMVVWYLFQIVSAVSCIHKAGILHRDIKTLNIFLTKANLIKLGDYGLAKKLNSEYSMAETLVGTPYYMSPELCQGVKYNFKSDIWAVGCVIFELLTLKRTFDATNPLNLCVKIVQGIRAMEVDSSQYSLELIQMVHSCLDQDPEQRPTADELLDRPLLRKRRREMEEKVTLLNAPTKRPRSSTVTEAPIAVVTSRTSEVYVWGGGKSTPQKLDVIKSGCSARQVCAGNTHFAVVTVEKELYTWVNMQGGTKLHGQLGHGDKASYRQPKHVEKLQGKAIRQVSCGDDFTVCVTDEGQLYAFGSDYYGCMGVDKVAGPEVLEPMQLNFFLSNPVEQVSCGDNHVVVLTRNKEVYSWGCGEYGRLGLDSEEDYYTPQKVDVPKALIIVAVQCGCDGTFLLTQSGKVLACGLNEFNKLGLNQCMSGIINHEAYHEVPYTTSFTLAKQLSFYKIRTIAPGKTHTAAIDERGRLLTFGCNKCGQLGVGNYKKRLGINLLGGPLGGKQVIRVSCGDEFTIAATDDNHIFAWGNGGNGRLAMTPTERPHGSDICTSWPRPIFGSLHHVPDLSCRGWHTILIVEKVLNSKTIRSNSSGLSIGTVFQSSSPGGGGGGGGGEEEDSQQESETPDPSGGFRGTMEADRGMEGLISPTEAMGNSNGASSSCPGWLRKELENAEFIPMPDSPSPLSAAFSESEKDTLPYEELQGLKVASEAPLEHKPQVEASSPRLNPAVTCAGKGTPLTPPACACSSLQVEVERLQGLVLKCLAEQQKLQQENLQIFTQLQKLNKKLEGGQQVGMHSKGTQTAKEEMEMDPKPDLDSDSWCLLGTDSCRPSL

[11] = target: T4, Serine/threonine-protein kinase Nek9 (Homo sapiens); details: at 1 µM
[12] = target: Serine/threonine-protein kinase PLK1 (Homo sapiens) (UniProt P53350); details: at 0.1 µM
[13] = target: Serine/threonine-protein kinase PLK1 (Homo sapiens) (UniProt P53350); details: at 1 µM
[14] = target: T5, Dual specificity protein kinase TTK (Homo sapiens) (UniProt P33981); details: at 0.1 µM
T5 sequence (whole entry): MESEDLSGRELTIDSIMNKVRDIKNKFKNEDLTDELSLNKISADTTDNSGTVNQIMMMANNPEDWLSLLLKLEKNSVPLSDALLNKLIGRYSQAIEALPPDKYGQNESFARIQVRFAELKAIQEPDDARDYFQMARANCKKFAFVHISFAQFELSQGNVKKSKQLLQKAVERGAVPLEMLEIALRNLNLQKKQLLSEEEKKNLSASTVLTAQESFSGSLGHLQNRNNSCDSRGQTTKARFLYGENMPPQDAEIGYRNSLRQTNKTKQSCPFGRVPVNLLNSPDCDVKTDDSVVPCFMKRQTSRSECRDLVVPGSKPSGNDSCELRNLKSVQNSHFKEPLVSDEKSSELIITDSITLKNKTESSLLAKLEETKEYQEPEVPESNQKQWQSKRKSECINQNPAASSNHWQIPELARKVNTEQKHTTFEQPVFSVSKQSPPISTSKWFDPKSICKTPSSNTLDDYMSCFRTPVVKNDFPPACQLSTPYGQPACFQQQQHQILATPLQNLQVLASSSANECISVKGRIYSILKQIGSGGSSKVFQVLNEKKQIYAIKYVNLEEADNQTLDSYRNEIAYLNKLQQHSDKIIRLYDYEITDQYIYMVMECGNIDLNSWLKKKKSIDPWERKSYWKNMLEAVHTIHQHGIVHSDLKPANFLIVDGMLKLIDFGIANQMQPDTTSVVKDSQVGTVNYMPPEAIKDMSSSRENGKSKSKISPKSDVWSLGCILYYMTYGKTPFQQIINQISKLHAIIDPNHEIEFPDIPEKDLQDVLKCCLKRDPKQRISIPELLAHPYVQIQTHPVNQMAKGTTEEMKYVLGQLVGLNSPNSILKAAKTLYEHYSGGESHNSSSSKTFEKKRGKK

[15] = system: T6, Receptor-type tyrosine-protein kinase FLT3 (Homo sapiens), P36888 [D835Y]; details: at 1 µM
T6 sequence (whole entry): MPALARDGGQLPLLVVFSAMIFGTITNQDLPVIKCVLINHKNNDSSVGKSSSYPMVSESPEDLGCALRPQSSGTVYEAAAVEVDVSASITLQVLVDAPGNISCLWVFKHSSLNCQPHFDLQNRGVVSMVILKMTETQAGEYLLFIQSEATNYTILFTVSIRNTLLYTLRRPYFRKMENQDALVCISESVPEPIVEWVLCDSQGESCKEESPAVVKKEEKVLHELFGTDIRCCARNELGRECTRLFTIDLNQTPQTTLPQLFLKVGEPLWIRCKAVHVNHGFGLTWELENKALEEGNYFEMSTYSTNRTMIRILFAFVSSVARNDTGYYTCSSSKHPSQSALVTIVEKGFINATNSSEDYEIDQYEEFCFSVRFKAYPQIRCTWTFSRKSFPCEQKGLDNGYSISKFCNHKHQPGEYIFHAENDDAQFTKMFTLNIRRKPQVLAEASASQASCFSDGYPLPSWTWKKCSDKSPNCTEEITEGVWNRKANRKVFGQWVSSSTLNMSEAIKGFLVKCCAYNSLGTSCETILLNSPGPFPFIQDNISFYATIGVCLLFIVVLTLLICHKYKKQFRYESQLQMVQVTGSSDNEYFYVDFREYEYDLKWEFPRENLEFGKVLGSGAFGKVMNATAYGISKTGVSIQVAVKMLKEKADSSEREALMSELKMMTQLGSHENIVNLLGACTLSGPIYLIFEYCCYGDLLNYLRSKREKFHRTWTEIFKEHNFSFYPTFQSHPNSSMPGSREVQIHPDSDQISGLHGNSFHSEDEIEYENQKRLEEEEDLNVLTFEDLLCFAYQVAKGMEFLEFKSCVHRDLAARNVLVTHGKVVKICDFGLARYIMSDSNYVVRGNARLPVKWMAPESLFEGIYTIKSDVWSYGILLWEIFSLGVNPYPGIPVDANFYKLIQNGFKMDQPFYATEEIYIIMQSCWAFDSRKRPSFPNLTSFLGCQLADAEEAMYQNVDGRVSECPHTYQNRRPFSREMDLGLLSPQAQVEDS

[16] = target: Vascular endothelial growth factor receptor 3 (Homo sapiens) (UniProt P35916); details: at 0.1 µM
[17] = target: Vascular endothelial growth factor receptor 3 (Homo sapiens) (UniProt P35916); details: at 1 µM
[18] = target: Macrophage colony-stimulating factor 1 receptor (Homo sapiens) (UniProt P07333); details: at 0.1 µM
[19] = target: Macrophage colony-stimulating factor 1 receptor (Homo sapiens) (UniProt P07333); details: at 1 µM
[20] = target: Tyrosine-protein kinase Fyn (Homo sapiens) (UniProt P06241); details: at 0.1 µM
Tyrosine-protein kinase Fyn (Homo sapiens), sequence (P06241 2-537 limits assumed): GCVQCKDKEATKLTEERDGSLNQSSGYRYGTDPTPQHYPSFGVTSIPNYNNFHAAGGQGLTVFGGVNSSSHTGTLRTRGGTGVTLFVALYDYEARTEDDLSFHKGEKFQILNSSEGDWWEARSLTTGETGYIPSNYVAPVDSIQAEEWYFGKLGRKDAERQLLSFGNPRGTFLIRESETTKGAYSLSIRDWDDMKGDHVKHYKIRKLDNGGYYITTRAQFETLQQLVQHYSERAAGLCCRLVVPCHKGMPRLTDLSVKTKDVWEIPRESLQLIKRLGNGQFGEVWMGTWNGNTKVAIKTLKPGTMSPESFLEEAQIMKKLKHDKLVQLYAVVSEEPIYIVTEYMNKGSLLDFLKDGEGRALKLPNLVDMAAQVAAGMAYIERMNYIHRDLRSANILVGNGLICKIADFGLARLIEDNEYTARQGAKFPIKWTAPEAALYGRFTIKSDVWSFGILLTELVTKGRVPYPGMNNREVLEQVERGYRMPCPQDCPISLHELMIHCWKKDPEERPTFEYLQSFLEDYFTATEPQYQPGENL

Serine/threonine-protein kinase Nek6 (Homo sapiens), sequence (Q9HC98 whole entry): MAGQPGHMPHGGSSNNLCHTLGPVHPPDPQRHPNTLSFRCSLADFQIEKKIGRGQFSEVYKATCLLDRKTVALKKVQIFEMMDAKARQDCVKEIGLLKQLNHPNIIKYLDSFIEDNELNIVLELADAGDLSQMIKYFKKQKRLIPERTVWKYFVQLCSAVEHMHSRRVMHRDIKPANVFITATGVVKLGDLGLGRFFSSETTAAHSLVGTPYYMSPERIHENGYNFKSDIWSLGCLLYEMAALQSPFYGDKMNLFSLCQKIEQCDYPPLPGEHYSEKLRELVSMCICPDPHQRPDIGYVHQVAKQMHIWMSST
Macrophage colony-stimulating factor 1 receptor (Homo sapiens), sequence (P07333 whole entry): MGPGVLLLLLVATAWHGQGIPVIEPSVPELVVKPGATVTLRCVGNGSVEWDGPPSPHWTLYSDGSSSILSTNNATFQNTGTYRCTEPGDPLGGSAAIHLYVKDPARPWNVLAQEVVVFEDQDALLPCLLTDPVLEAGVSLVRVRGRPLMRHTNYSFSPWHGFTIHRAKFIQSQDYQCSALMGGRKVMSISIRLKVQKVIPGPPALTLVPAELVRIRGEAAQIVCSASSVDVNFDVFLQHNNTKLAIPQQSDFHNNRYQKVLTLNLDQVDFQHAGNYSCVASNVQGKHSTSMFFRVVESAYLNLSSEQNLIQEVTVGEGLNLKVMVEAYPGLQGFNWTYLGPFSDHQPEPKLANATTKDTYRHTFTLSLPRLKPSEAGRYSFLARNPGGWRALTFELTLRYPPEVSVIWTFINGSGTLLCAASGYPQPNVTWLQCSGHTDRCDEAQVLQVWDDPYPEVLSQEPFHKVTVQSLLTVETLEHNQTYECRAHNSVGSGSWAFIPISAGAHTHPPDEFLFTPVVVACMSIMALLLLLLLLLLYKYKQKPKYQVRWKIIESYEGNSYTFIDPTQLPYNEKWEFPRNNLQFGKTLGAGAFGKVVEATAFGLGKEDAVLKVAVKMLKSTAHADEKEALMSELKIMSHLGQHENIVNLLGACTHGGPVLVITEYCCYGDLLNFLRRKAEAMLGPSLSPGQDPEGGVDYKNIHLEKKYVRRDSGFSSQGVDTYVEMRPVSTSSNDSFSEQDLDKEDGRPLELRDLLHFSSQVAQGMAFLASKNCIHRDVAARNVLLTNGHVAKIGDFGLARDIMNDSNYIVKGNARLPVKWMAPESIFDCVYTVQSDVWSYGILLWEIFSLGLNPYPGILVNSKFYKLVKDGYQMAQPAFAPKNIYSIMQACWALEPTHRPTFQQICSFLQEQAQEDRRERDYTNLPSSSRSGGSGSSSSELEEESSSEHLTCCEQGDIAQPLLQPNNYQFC
Serine/threonine-protein kinase PLK1 (Homo sapiens), sequence (P53350 whole entry): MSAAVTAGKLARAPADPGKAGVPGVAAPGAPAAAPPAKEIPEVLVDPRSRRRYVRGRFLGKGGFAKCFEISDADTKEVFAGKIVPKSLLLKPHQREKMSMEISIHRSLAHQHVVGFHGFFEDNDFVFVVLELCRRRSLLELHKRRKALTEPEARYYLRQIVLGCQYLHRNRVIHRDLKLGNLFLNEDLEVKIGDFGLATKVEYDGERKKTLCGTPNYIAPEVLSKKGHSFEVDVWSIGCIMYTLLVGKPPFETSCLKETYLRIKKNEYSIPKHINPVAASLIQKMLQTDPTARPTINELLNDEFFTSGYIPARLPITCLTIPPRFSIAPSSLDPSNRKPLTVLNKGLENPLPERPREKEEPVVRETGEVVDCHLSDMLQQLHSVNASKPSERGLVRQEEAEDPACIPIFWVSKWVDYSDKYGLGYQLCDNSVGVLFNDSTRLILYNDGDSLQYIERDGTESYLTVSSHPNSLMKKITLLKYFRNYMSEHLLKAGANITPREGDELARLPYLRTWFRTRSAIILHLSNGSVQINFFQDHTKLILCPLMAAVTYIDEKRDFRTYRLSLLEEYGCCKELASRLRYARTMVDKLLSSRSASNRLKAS
Serine/threonine-protein kinase Nek7 (Homo sapiens), sequence (Q8TDX7 whole entry, looked up): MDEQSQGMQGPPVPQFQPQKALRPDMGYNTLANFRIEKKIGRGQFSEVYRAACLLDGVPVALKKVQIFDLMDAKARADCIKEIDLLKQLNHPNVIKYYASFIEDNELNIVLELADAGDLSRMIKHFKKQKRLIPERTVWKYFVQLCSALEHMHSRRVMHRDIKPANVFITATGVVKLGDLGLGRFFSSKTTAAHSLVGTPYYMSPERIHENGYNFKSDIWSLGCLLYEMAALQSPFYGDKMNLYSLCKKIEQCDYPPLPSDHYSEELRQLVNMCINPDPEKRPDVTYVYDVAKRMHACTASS
Vascular endothelial growth factor receptor 3 (Homo sapiens), sequence (P35916 whole entry): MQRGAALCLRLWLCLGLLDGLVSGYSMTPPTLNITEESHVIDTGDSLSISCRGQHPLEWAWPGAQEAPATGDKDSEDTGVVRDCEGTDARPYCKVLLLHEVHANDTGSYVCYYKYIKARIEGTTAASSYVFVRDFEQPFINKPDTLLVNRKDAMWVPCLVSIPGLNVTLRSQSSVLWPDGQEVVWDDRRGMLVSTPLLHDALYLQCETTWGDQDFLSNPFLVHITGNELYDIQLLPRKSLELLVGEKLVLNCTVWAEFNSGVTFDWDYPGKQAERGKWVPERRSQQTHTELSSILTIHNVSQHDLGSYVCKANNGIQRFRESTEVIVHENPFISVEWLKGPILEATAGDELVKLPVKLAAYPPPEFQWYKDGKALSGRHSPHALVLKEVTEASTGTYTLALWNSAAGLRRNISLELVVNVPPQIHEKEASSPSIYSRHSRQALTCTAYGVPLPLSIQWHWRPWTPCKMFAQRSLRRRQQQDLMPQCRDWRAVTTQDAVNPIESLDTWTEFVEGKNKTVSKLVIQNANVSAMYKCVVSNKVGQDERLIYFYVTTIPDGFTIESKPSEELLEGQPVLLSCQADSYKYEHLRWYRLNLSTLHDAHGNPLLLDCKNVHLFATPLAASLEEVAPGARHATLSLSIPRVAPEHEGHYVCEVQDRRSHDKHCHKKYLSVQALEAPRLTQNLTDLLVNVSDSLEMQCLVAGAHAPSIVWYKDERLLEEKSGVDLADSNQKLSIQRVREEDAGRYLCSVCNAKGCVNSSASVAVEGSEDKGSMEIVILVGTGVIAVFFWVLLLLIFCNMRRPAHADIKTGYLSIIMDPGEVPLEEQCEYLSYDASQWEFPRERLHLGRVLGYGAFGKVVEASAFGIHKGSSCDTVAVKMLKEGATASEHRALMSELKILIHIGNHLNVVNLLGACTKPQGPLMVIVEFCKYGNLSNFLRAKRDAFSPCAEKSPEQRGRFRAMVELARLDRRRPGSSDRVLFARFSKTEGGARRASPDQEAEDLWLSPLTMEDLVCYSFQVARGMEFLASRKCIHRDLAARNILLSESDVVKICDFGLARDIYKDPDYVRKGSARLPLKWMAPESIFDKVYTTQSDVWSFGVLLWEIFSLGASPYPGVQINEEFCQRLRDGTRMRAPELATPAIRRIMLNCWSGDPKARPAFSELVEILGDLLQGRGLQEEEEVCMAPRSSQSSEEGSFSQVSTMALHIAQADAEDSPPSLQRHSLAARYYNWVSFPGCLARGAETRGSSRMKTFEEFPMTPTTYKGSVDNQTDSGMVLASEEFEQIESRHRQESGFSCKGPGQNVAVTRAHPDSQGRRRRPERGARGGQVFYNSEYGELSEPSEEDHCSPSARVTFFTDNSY

SMILES | inhibition [1] [%] | inhibition [2] [%] | inhibition [3] [%] | inhibition [4] [%] | inhibition [5] [%] | inhibition [6] [%] | inhibition [7] [%] | inhibition [8] [%] | inhibition [9] [%] | inhibition [10] [%] | inhibition [11] [%] | inhibition [12] [%] | inhibition [13] [%] | inhibition [14] [%] | inhibition [15] [%] | inhibition [16] [%] | inhibition [17] [%] | inhibition [18] [%] | inhibition [19] [%] | inhibition [20] [%]
COc1ccc(-c2cc(-c3c[nH]nc3-c3ccccn3)ccn2)cc1 | 9.71 | 2.15 | 3.74 | 5.8 | 4.88 | 2.87 | 4.34 | 2.27 | 3.19 | 7.56 | 9.65 | 3.67 | 4.38 | 13.4 | 1.61 | 5.28 | 4.26 | 6.09 | 5.24 | 3.23
COc1ccc(CNC(=O)c2ccc(-c3cc(-c4nnc(C)o4)ccc3C)cc2)cc1 | 3.56 | 3.38 | 1.51 | 1.12 | 3.44 | -0.69 | 4.26 | 1.72 | -1.14 | 1.2 | 6.3 | 2.95 | 1.61 | 1.98 | -2.55 | -1.03 | -1.53 | 1.47 | 0.46 | 0.71
